Among the data in the supplement of paper PMC9950053 are excitability values, retold here.

The structures appear in SMILES notation. Structures can show the parent of a compound that is named as a salt.

This assay deals with Danio rerio larvae (5 dpf). Put plainly: excitability (activity period 17 minus period 16, 1-s interval sound) minus DMSO control (percentage points); higher = more acoustic excitability than DMSO larvae. As to conditions: 10 µM; exposure time: 3 h pre-incubation + 3 h imaging. As to the method: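 Wild-type 5 dpf zebrafish larvae (n=48 per drug, 96-well plates, 28.5 °C) were exposed to Tocris FDA-approved library compounds at 10 µM (0.1% DMSO) for 3 h before and 3 h during imaging. Images were taken every 6 s during visual and acoustic stimuli, and larvae were tracked with Z-LaP Tracker. Each measure is the treated-group mean minus the DMSO control mean (n=844), in percentage points. This mapping covers compounds with 5-character plate codes.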
For the molecule `COc1ccc(C(CN(C)C)C2(O)CCCCC2)cc1` (stereo unspecified) [Venlafaxine hydrochloride], the excitability was 8.91.
